Screening results (PubChem)
Tau fluor counter: counter-screen for tau fibril formation inhibitors. tau K18 P301L Alexa594 fluorescence, heparin fibrillization. hit rate 0.93% among 280,000. Potency, µM (highest dose often 57.7 µM), inactives show at the highest dose activity change, negative = decrease; also: potency is read from the fitted curve at half-maximal effect; nearly all actives have a fitted effect of over 55% in size
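Human tau K18 P301L (15 uM unlabeled, 0.24 uM Alexa 594-labeled) in 100 mM sodium acetate pH 7 with 20 uM heparin, 6 hr at 37 C. ThT 30 uM added, 1 hr ambient; Alexa 594 FP and total fluorescence read at 555/632 nm.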
Tau fibril FP: tau fibrillization inhibition (FP); Potency, µM (series often up to 57.7 µM), for the others: top-dose activity, negative = inhibition, usual class: inhibitors; K18 P301L tau heparin fibrillization, Alexa594 FP, 6 h; hit rate 0.39% among 280,000; AID 1468; also: potency is read from the fitted curve at half-maximal effect; nearly all actives have a fitted effect of over 55% in size
Target sequence (P10636 561-689 P618L limits assumed): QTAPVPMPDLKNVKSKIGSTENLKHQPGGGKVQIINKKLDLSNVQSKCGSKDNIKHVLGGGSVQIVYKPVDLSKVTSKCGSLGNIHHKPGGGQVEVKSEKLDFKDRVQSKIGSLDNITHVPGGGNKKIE
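Human K18 P301L fragment (15 uM unlabeled plus 0.24 uM Alexa 594-labeled) in 100 mM sodium acetate pH 7 with compound, aggregation induced by 20 uM heparin for 6 hr at 37 C. ThT (30 uM) added for 1 hr, then Alexa 594 FP read.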
Coupling enz: inhibits coupling enzyme system, counter-screen for aldolase hits | coupling enzyme system counterscreen, AmpLite Red fluorescence | activity change, negative = inhibition, % at 58.2 µM, hits read low | AID 2472 | hit rate 0.67% among 290,000; in the data active = activity change below about -30%
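Counterscreen lacking aldolase: glyceraldehyde-3-phosphate coupling-enzyme reagent preincubated 10 min at RT with compound (at 57.5 uM final), then substrate/coupling system with AmpLite Red added; fluorescence read at 525/598 nm after 20 min RT.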
Tau ThT inhib: blocks human tau fibril formation measured by thioflavin T | P10636 | recombinant tau K18 P301L (four-repeat tau fragment), heparin-induced fibrillization, ThT fluorescence | Potency, µM (top dose mostly 57.4 µM), for inactives: at the highest dose activity, negative = inhibition, usual class: inhibitors | hit rate 2.1% among 270,000; also: potency is read from the fitted curve at half-maximal effect; nearly all actives have a fitted effect of over 55% in size
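Aggregation was driven by heparin (20 uM final) acting on recombinant tau […] bearing P301L in 100 mM sodium acetate pH 7; fibrils were detected with Thioflavin T.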
G9a block: inhibitors of human histone lysine methyltransferase G9a | hit rate 8.8% among 350,000 | Potency, µM (top dose mostly 102 µM), for inactives: top-dose activity, negative = inhibition, usual class: inhibitors | AID 504332 | Q96KQ7 | G9a H3K9 monomethylation, AlphaScreen, 2 h; also: potency is read from the fitted curve at half-maximal effect; nearly all actives have a fitted effect of over 75% in size
Target sequence (Q96KQ7 913-1193 limits assumed): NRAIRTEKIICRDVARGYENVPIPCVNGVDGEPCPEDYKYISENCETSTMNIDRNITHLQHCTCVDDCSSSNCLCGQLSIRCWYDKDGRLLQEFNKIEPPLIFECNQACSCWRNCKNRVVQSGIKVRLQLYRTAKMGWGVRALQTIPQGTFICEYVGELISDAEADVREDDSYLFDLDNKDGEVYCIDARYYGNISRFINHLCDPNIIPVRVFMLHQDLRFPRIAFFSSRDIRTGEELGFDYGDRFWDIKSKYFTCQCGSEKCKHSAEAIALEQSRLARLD
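Methyltransferase reactions run at room temperature for 2 h (20 nM enzyme, 500 nM biotin-H3K9 peptide, 20 uM SAM) after a 15 min compound preincubation; product detected by AlphaScreen beads and anti-H3K9me1 antibody.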
Sfp PPTase inh: Sfp phosphopantetheinyl transferase inhibition; Biochemical Sfp PPTase activity, qHTS; Potency, µM, without a hit: largest response in the series, negative = inhibition, hits mostly inhibitors; hit rate 3.5% among 310,000; AID 1490;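 also: the enzyme is Sfp with the accession as filed and its product quenches rhodamine fluorescence; potency is read from the fitted curve at half-maximal effect; 0% = enzyme reaction without inhibitor and -100% = no enzyme wells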
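Fluorescence-quenching assay: 15 nM Sfp-PPTase preincubated 15 min at room temperature with compound, then 5 uM rhodamine-CoA and 12.5 uM BHQ-2-labelled YbbR peptide added. Fluorescence (ex 525/em 598 nm) read at start and after 30 min; difference gives rate.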
* marks the source's active call; other numbers are inactive results; u = inconclusive; x = no result given; ! = repeats disagree; [ ] = another dose, or the depositor's remark. Most compounds without a hit are left out; they make up all but 11% or so of the library. Unless noted, calls follow the shape of the dose curve; as a rule, active = well fitted curve in the direction sought with a large enough effect; inconclusive = small, poorly fitted or top-dose-only effect, or another doubt; inactive = no such curve, though single readings can be large; an effect the other way counts as inactive or inconclusive. Unless noted, % is scaled to controls: 0 for no effect and ±100 for the full control effect.

SMILES	Tau fluor counter	Tau fibril FP	Coupling enz	Tau ThT inhib	G9a block	Sfp PPTase inh
Cc1ccc(NC(=O)c2cccnc2)cc1S(=O)(=O)N1CCOCC1	x	x	x	x	50.1µM*	x
O=C(c1ccc(NS(=O)(=O)c2ccc(F)cc2)cc1)N1CCCCC1	x	x	x	x	44.7µM*	x
N#C/C(=C\c1ccccc1)c1nc(-c2cc3c(ccc4ccccc43)oc2=O)cs1	-12.7%	u	x	1.8%	-6.5%[59 µM]	x
CCn1c(=O)cc(OCC(=O)NCc2ccco2)c2ccccc21	-6.3%	6.9%	1.4	-18.0%	u	-1.4%
N#Cc1c(Sc2ncc(C(F)(F)F)cc2Cl)nsc1C/C=N\OCc1c(F)cccc1Cl	u	-6.0%	-9.8	u	10µM*	4.5%
Cc1ccc(NC(=O)CCC(=O)c2cccs2)cc1F	x	x	-1.9	x	1.3%	10.3%
CC(c1ccccc1F)n1cc(C(=O)NCCc2ccco2)nn1 (centres undefined)	-5.8%	-6.1%	0.0	-11.9%	50.1µM*	-16.4%
CCOC(=O)c1c(NC(=O)CCCOc2ccc(C)cc2)sc2c1CCC(C)C2 (centres undefined)	u	-7.3%	x	u	17.8%[59 µM]	x
Cc1ccc(NC(=O)Cn2c(=O)n(CCC(=O)NCCc3ccccc3)c(=O)c3ccccc32)cc1	-1.7%	u	x	6.9%	3.4%[59 µM]	x
COc1cc(OC)cc(C(=O)N2CCN(C(=O)c3cccs3)CC2)c1	x	x	7.4	x	-1.0%	11.5%
COc1ccc(/C=N/N2C(C)CCCC2C)cc1O (centres undefined)	x	x	2.4	x	5.2%[2.33 µM]	7.7%
COc1ccccc1OC(C)C(=O)N1CCN(Cc2ccc3c(c2)OCO3)CC1 (centres undefined)	x	x	3.3	x	-5.6%	4.0%
COc1cc(C2C3=C(CCCC3=O)Nc3[nH]n(-c4ccccc4)c(=O)c32)ccc1OC(C)=O (centres undefined)	-3.4%	2.5%	0.8	-7.3%	44.7µM*	6.1%
CCOC(=O)c1c(NC(=O)c2ccccc2Br)sc2c1CCc1ccccc1-2	-27.6%	u	0.3	28.2µM*	1.41µM*	39.8µM*
CCCN(N=Nc1cccc([N+](=O)[O-])c1)c1cccc([N+](=O)[O-])c1	u	4.6%	-2.7	-14.6%	31.6µM*	5.2%
Cc1ccc(C(=O)/C=C/C(=O)O)cc1	-9.6%	u	6.2	u	10µM*	12.6µM*
Cc1nc2nc(SCC(=O)NCCCN3CCCC3)nn2c(C)c1Cc1ccccc1Cl	x	x	0.8	x	79.4µM*	3.1%
CN(CC(=O)Nc1cccc(Cl)c1)S(=O)(=O)c1ccc2[nH]c3c(c2c1)CCCC3	14.1µM*[quencher]	-10.5%	x	-7.7%	u	x
COC(=O)c1ccc(CSc2nnc(SCc3ccc(C(=O)OC)o3)s2)o1	-14.2%	-0.6%	1.0	u	-38.0%[59 µM]	-14.9%
CCOc1cc(CNc2ccc3c(c2)CCC3)ccc1OC	-11.3%	2.5%	-5.0	u	44.7µM*	4.4%
CN(C)c1ccc(/C=c2\sc3n(c2=O)CCCN=3)cc1	u	-2.1%	-2.5	u	3.16µM*	-10.9%
CC[C@H](C)[C@@H](NC(=O)O[C@@H]1Cc2cc(OC)ccc2O[C@H]1c1cccc(OC)c1)C(=O)OC	-13.7%	4.0%	-1.8	-9.2%	x	-9.3%
CCCn1nnc(NC(=O)/C=C/c2ccco2)n1	-11.6%	-1.9%	-3.0	-19.2%	-1.1%	-2.5%
COc1ccc(N2CCN(C(=O)CN(C)S(=O)(=O)c3cnc[nH]3)CC2)cc1	-11.2%	14.2%	1.3	-11.5%	u	8.5%
COc1cc(S(=O)(=O)Nc2ccc(C(=O)NCC(=O)O)cc2)ccc1NC(C)=O	6.3%	0.7%	-0.1	6.5%	50.1µM*	-11.8%
SMILES	Tau fluor counter	Tau fibril FP	Coupling enz	Tau ThT inhib	G9a block	Sfp PPTase inh
COC(=O)c1ccccc1NC(=O)c1cccnc1	x	x	-0.4	x	-3.2%[0.501 µM]	11.3%
CCCCc1ccc(/C=C(\C#N)C(N)=S)s1	u	0.4%	-0.8	u	35.5µM*	39.8µM*
Cc1cc(C(=O)NNc2ccc(C)c(C)c2)no1	-12.2%	-2.6%	-3.5	u	2.51µM*	-10.0%
CCOc1ccc(C(=O)N2CCSC2=S)cc1	-15.2%	-7.0%	1.7	u	-44.2%[59 µM]	3.8%
COC(=O)c1sc(-c2ccccc2)cc1NC(=O)c1ccc(OC)cc1	-6.5%	-12.7%	-1.1	-4.5%	13.8%[59 µM]	-1.7%
FC(F)OC(Cl)C(F)(F)F (centres undefined)	x	x	x	x	-1.4%[12.7 µM]	33.8%
O=[N+]([O-])c1cccc(-c2nc(Oc3ccc(Cl)cc3)c3ccccc3n2)c1	-24.7%	u	-2.1	u	11.2µM*	-29.6%
Brc1ccc(Nc2nc(-c3cccnc3)cs2)cc1	u	9.8%	-1.7	u	31.6µM*	44.7µM*
Cc1ccc(NC(=O)c2oc3c(c2C)-c2[nH]ncc2CC3)c(Cl)c1	-13.5%	12.2%	x	-14.1%	u	x
CC(C)c1ccc(NNC(=O)C2CCC2)cc1	-16.6%	-0.1%	-0.6	-8.1%	7.08µM*	-1.8%
CCc1cccc(C)c1NC(=O)COC(=O)c1cc([N+](=O)[O-])ccc1N1CCOCC1	x	x	x	x	6.7%[0.501 µM]	x
CCOC(=O)N1CCN(C(=O)C2CCN(CC3CCCCC3)CC2)CC1	-0.5%	-2.2%	-0.5	-3.9%	35.5µM*	10.8%
CCC(=O)c1ccc(OCC(=O)Nc2nc(-c3cccnc3)cs2)cc1	x	x	x	x	39.8µM*	x
O=C1CSC(=S)N1/N=C/c1ccc(C(F)(F)F)cc1	x	x	-2.4	x	79.4µM*	-4.8%
O=C(c1ccc([N+](=O)[O-])o1)N1CCN(c2nc3c(F)cc(F)cc3s2)CC1	x	x	x	x	44.7µM*	x
Cc1cc2c(=O)n(Cc3ccco3)c(SCC(=O)c3ccc(Cl)s3)nc2s1	-14.4%	5.7%	-3.7	u	-25.5%[12.7 µM]	17.8µM*
c1ccc(-c2c3ccccc3nc3[nH]c4ccccc4c23)cc1	u	u	-6.6	-4.5%	89.1µM*	-6.6%
